What all share (assay type): functional
In test [1] the test system is Plasmodium falciparum. Description: GSK_TCMDC: Inhibition of Plasmodium falciparum 3D7 in whole red blood cells, using parasite LDH activity as an index of growth. Test compounds present at 2uM.
Test [2] has as its system Plasmodium falciparum. Description: GSK_TCMDC: Inhibition of Plasmodium falciparum Dd2 in whole red blood cells, using parasite LDH activity as an index of growth. Test compounds present at 2uM.
Another test concerns HepG2. Kind of test: GSK_TCMDC: Percent inhibition of human HepG2 cell line. Test compounds present at 10uM.

As for `CN(C)CCOc1cc(NC(=O)Nc2ccc(-c3ccncc3)c(C(F)(F)F)c2)ccc1Cl`, the Inhibition in the test with Plasmodium falciparum [1] is on record as 100%; with Plasmodium falciparum [2], 79%; in the test on HepG2 it was 36%.
With `Cl.N=C(N)NN=Cc1c2ccccc2c(Cl)c2cc(Cl)ccc12`, the Inhibition worked out at 97% with Plasmodium falciparum [1], 28% with Plasmodium falciparum [2] and 26% in the test on HepG2.
Taken in the same sequence, the figures for `Cc1nnsc1C(=O)Nc1cccc(-c2csc(-c3nc4ccccc4[nH]3)c2)c1` were 94%, 50% and 51%.
Regarding `CC(C)C(=O)NC(c1ccc(N(C)C)cc1)c1cc(Cl)c2cccnc2c1O` (centres undefined), the Inhibition in the test with Plasmodium falciparum [1] was found to be 87%; with Plasmodium falciparum [2], 64%; in the test on HepG2 it was 61%.
Taken in the same sequence, the figures for `Cc1ccc(Nc2ccnc(Nc3ccc(F)c(Cl)c3)n2)cc1O.Cl` were 100%, 52% and 9%.
Taken in the same sequence, the figures for `CCCCNC(=O)[C@H](Cc1ccccc1)NC(=O)c1ccc(O)c(-c2ccc(Cl)c(Cl)c2)c1` were 98%, 97% and 0%.
Turning to `NC1CCN(Cc2ccc(-c3cccc(-c4nc5ccccc5[nH]4)c3)cc2)C1.O=C(O)C(F)(F)F` (centres undefined), the figures for the Inhibition in the test with Plasmodium falciparum [1], with Plasmodium falciparum [2] and with HepG2 were 98%, 0% and 19%, respectively.
Turning to `CCCc1cc(Cc2cnc(N)nc2N)cc(CCC)c1OCCCCCC(=O)OCC`, the Inhibition with Plasmodium falciparum [1] was 95%; in the test with Plasmodium falciparum [2], 0%; in the test on HepG2, 12%.
Taken in the same sequence, the figures for `CC(CN1CCN(CC(c2ccc(F)cc2)N2CCN(C)CC2)CC1)C(=O)c1ccc(O)cc1.O=C(O)/C=C\C(=O)O` (centres undefined) were 97%, 10% and 0%.
Taken in the same sequence, the figures for `COc1ccc(OC)c(NC(=O)CSc2nc(-c3ccccc3Cl)ns2)c1` were 95%, 32% and 0%.
As to `Cc1ccc2c(OCCN3CCC(Cc4cc5c(cc4F)OCC(=O)N5)CC3)cc(F)cc2n1.Cl`, the Inhibition was found to be 100% in the test on Plasmodium falciparum [1], 71% with Plasmodium falciparum [2] and 27% with HepG2.
For `Nc1c2c(nc3ccc(NC(=O)c4ccccc4)cc13)CCCC2` the same measures were 99%, 8% and 0%.
On to `Cl.N=c1n(Cc2ccccc2)c2ccccc2n1CC(O)c1ccc(Cl)cc1` (centres undefined), for which the figures for the Inhibition with Plasmodium falciparum [1], in the test with Plasmodium falciparum [2] and in the test on HepG2 were 96%, 75% and 26%, respectively.
Taken in the same sequence, the figures for `Cc1cccc(CN2CCCN(Cc3ccc(C(=O)Nc4ccc(C)c(F)c4)cc3)CC2)c1.O=C(O)C(F)(F)F` were 85%, 3% and 47%.
For `CCc1ccccc1NC(=O)CN1CCN(c2ncnc3scc(-c4ccc(F)cc4)c23)CC1` the same measures were 83%, 62% and 6%.
For `CCC[C@@H]([C@@H](CC(C)C)C(=O)N[C@@H](CCC/N=C(/N)NS(C)(=O)=O)C(=O)Nc1nccs1)N(O)C=O` the same measures were 95%, 41% and 10%.
As for `Cc1[nH]cc(Br)c(=O)c1-c1ccc(Oc2ccccc2)cc1`, the Inhibition in the test on Plasmodium falciparum [1] worked out at 97%; in the test with Plasmodium falciparum [2], 96%; in the test with HepG2 it was 0%.
Consider `O=C(NC1CCN(CCC[C@]2(c3ccc(Cl)c(Cl)c3)CCCN(C(=O)c3ccccc3)C2)CC1)c1ccc(F)cc1`, for which the figures for the Inhibition in the test on Plasmodium falciparum [1], with Plasmodium falciparum [2] and in the test on HepG2 were 90%, 68% and 52%, respectively.
As for `CCNc1cc(C(=O)N[C@@H](Cc2ccccc2)[C@H](O)CNCc2cc(C#N)ccc2OC)cc(N2CCCC2=O)c1.O=C(O)C(F)(F)F`, the Inhibition with Plasmodium falciparum [1] is 85%; in the test with Plasmodium falciparum [2], 51%; with HepG2 it was 0%.
As to `CC(OC(=O)c1ccc(C(=O)NCC2CC2)cc1)C(C)(C)C` (centres undefined), the values for the Inhibition in the test with Plasmodium falciparum [1], in the test with Plasmodium falciparum [2] and in the test on HepG2 were 93%, 86% and 10%, respectively.
For `COc1cc(C(=O)N2CCOC(CCN3CCc4c(c5ccccc5n4C)C3)(c3ccc(Cl)c(Cl)c3)C2)cc(OC)c1OC` (centres undefined) the same measures were 87%, 68% and 16%.
Turning to `Cl.Oc1ccc(Nc2nc(N3CCCC3)c3ccccc3n2)cc1`, the Inhibition was 100% in the test with Plasmodium falciparum [1], 100% with Plasmodium falciparum [2] and 10% in the test on HepG2.
As for `CC(=O)N(C)C1CCN(Cc2cccc(-c3ccc(-c4nc5cc(F)ccc5[nH]4)cc3)c2)C1.O=C(O)C(F)(F)F` (centres undefined), the Inhibition in the test with Plasmodium falciparum [1] was 92%; with Plasmodium falciparum [2], 19%; with HepG2, 24%.
Take `C=C(NC(=O)C1CCCCC1)C(=O)OC`: the Inhibition in the test with Plasmodium falciparum [1] worked out at 93%; in the test on Plasmodium falciparum [2] it was 3%; with HepG2, 15%.
As to `Cc1cc2[nH]c(-c3ccc(C(=O)NCCCN4CCN(c5cccc(Cl)c5)CC4)cc3)nc2cc1Cl`, the Inhibition in the test with Plasmodium falciparum [1] was found to be 98%; in the test with Plasmodium falciparum [2], 73%; in the test with HepG2, 1%.
Taken in the same sequence, the figures for `CN1CCCC1CCNCc1cccc(-c2cnc(N(C)C3CCCCC3)nc2)c1` (centres undefined) were 99%, 95% and 98%.
For `CN1CCC(N2CCC(Oc3cccc(C(=O)NCCCC4CCCC4)c3)CC2)CC1` the same measures were 100%, 48% and 41%.
Taken in the same sequence, the figures for `COc1ccc2ncc(C#N)c(CCN3CCC(NCc4cnc5c(c4)OCCO5)CC3)c2n1.Cl` were 91%, 24% and 3%.
As for `CN(Cc1cccc(C#N)c1)C1CCN(c2cc(NC(=O)c3ccc(F)cc3)ccn2)CC1.O=C(O)C(F)(F)F`, the Inhibition in the test on Plasmodium falciparum [1] is reported as 97%; with Plasmodium falciparum [2], 23%; with HepG2 it was 4%.
For `CC(=O)NC(c1cccs1)c1cc(Cl)c2cccnc2c1O` (centres undefined) the same measures were 94%, 93% and 65%.
Taken in the same sequence, the figures for `O=C(O)C(F)(F)F.O=[N+]([O-])c1cnc(Nc2ccccc2O)nc1Nc1ccccc1O` were 98%, 80% and 24%.
`CCC[C@@H]([C@@H](CC1CCC(C)CC1)C(=O)N[C@@H](CO)C(=O)Nc1nccs1)N(O)C=O` (some centres undefined): the figures for the Inhibition with Plasmodium falciparum [1], in the test on Plasmodium falciparum [2] and in the test with HepG2 were 100%, 84% and 0%, respectively.
For `c1ccc(CN2CCC(NCc3ccc(-c4cncc5ccccc45)cc3)CC2)cc1`, the Inhibition in the test with Plasmodium falciparum [1] was determined as 98%; in the test with Plasmodium falciparum [2] it was 19%; with HepG2, 21%.
Taken in the same sequence, the figures for `CNC(=O)c1cnc(Nc2ccc(N3CCN(C)CC3)cc2)nc1Nc1cccc(OC(C)C)c1.O=C(O)C(F)(F)F` were 100%, 100% and 16%.
Taken in the same sequence, the figures for `CNC(=O)c1cc(S(=O)(=O)N2CCN(c3ccccn3)CC2)cs1` were 99%, 100% and 0%.
In the case of `CS(=O)(=O)c1ccccc1CNC(=O)c1ccc(-c2ccc(-c3nc4cc(C(F)(F)F)ccc4[nH]3)s2)cc1`, the Inhibition turned out to be 96% with Plasmodium falciparum [1], 76% in the test on Plasmodium falciparum [2] and 90% in the test on HepG2.
For `O.O=C1C([N+](=O)[O-])=C(O)c2c(F)cccc21` the same measures were 95%, 13% and 9%.
As to `O=C(NC1CCCc2ccccc21)C1CCCN(C(=O)c2ccc(O)c(-c3ccc(Cl)c(Cl)c3)c2)C1` (centres undefined), the Inhibition in the test on Plasmodium falciparum [1] came to 88%; with Plasmodium falciparum [2], 54%; in the test on HepG2 it was 0%.
Taken in the same sequence, the figures for `CC(=O)Nc1nc(N)c2c(ccc3c2ccn3CC(C)C)n1` were 94%, 78% and 66%.
For `O=C(O)C(F)(F)F.OCC1CCN(Cc2ccc(-c3ccc(-c4nc5cc(F)ccc5[nH]4)cc3)cc2)CC1` the same measures were 100%, 95% and 17%.
Taken in the same sequence, the figures for `CC(C)N1CCN(C(=O)c2ccc(CNCCCN3CCN(c4cccc(Cl)c4Cl)CC3)s2)CC1.Cl` were 100%, 44% and 51%.
As for `CC1(C)CCCN(c2ncc(-c3cccc(CNCc4ccccc4O)c3)cn2)C1`, the Inhibition turned out to be 96% in the test with Plasmodium falciparum [1], 82% in the test on Plasmodium falciparum [2] and 35% with HepG2.
For `O=C(/C=C/c1ccc(Cl)c(Cl)c1)NC1CCN(Cc2ccc(O)cc2)C1.O=C(O)C(F)(F)F` (centres undefined) the same measures were 97%, 4% and 15%.
Turning to `Cc1[nH]c(C)c(-c2ccc(-c3ccc(C(F)F)cc3)nc2)c(=O)c1Cl`, the Inhibition with Plasmodium falciparum [1] is 97%; in the test with Plasmodium falciparum [2], 96%; with HepG2, 0%.
For `Cc1cc(N2CCCC2)nc(Nc2ccc(NC(=O)c3cccc(F)c3)cc2)n1` the same measures were 97%, 28% and 39%.
In the case of `NS(=O)(=O)c1cccc(N/C=C2\C(=O)Nc3ccc(S(=O)(=O)Cc4c(Cl)cccc4Cl)cc32)c1`, the Inhibition in the test on Plasmodium falciparum [1] was 92%; in the test on Plasmodium falciparum [2], 99%; in the test on HepG2, 1%.
Taken in the same sequence, the figures for `COc1cc2ncnc(Nc3ccc(OCc4ccccc4)c(C(F)(F)F)c3)c2cc1OC.Cl` were 100%, 78% and 8%.
As for `O=C(Nc1ccccc1Cc1ccccc1)c1ccccc1C(F)(F)F`, the Inhibition in the test on Plasmodium falciparum [1] amounted to 99%; in the test on Plasmodium falciparum [2], 85%; in the test with HepG2, 0%.
Consider `O=C(Nc1ccc(C(=O)N2CCN(CCN3CCN(c4cccc(C(F)(F)F)c4)CC3)CC2)cc1)c1cc(Cl)cc(Cl)c1`, for which the Inhibition is recorded as 100% with Plasmodium falciparum [1], 19% with Plasmodium falciparum [2] and 23% in the test with HepG2.
For `CCOc1cc(CC)ccc1C1CCN(CCN2CCC(CNC(=O)c3ccc(-c4ccc(C#N)cc4)cc3)CC2)CC1` the same measures were 89%, 100% and 53%.
Taken in the same sequence, the figures for `O=C(Nc1cccc(CN2CCCN(Cc3ccc(O)cc3)CC2)c1)c1cc2ccccc2o1.O=C(O)C(F)(F)F` were 95%, 62% and 10%.
Turning to `COc1ccc(CN(C)CCCOc2ccc(NC(=O)C=Cc3ccc(C(C)(C)C)cc3)cc2)cc1OC`, the Inhibition was 100% with Plasmodium falciparum [1], 87% with Plasmodium falciparum [2] and 14% in the test on HepG2.
Turning to `Cc1ccc2nc3c(cc(C(=O)NCc4ccccc4)c(=N)n3CCCn3ccnc3)c(=O)n2c1`, the Inhibition in the test on Plasmodium falciparum [1] turned out to be 93%; with Plasmodium falciparum [2] it was 0%; in the test with HepG2 it was 10%.
For `CS(=O)(=O)CCNc1nccc(N2CCc3ncnc(Nc4ccc(OCc5cccc(F)c5)c(Cl)c4)c3C2)n1`, the Inhibition came out at 100% in the test with Plasmodium falciparum [1], 100% with Plasmodium falciparum [2] and 8% in the test with HepG2.
With `CCOc1ccc(C(=O)Nc2cc(Br)c3c(c2)CNCC3)cc1C#N.Cl`, the Inhibition in the test on Plasmodium falciparum [1] stood at 97%; in the test on Plasmodium falciparum [2], 32%; in the test on HepG2 it was 17%.
For `CN1CCN(c2ccnc3ccc(NC(=O)Nc4ccc5ccccc5c4)cc23)CC1.Cl`, the Inhibition in the test on Plasmodium falciparum [1] worked out at 100%; in the test with Plasmodium falciparum [2], 99%; in the test on HepG2 it was 2%.
With `COc1cccc(OC2CCN(C(=O)c3ccc(-c4ccc(N5CCCC5=O)cc4C)cc3)CC2)c1`, the Inhibition with Plasmodium falciparum [1] is 85%; in the test with Plasmodium falciparum [2], 80%; in the test with HepG2, 42%.
In the case of `O=S(=O)(c1ccc(NC(S)=NN=Cc2ccccn2)cc1)N1CCCCC1`, the Inhibition in the test with Plasmodium falciparum [1] was 98%; in the test on Plasmodium falciparum [2], 56%; with HepG2 it was 43%.
Consider `Cn1c2c(c3ccccc31)CN(CCC1(c3ccc(Cl)c(Cl)c3)CN(C(=O)c3ccccc3)CCO1)CC2` (centres undefined), for which the Inhibition in the test on Plasmodium falciparum [1] is on record as 97%; with Plasmodium falciparum [2] it was 88%; in the test with HepG2, 10%.
Taken in the same sequence, the figures for `CS(=O)(=O)c1ccc(-c2cnc(N)c(-c3cccc(CO)c3)c2)cc1` were 98%, 51% and 0%.
Taken in the same sequence, the figures for `Cc1[nH]c(C)c(-c2ccc(C#Cc3ccc(F)cc3F)cc2)c(=O)c1Br` were 97%, 98% and 11%.
Regarding `COc1ccc2nccc(N3CCN(CCNCc4ccc5c(n4)NC(=O)CS5)CC3)c2c1.Cl`, the Inhibition in the test with Plasmodium falciparum [1] came to 97%; in the test with Plasmodium falciparum [2] it was 23%; with HepG2 it was 18%.
With `COc1ccc(Nc2nccc(N3CCC(NC(=O)Nc4cc(C)ccc4C)C3)n2)cc1` (centres undefined), the figures for the Inhibition with Plasmodium falciparum [1], in the test on Plasmodium falciparum [2] and with HepG2 were 91%, 37% and 10%, respectively.

Usually Inhibition stands for the relative decrease from the control value, in per cent. Read a high Inhibition as strong suppression.

Values taken from ChEMBL document CHEMBL1157539, “Thousands of chemical starting points for antimalarial lead identification” (Nature, 2010).
